DT40 TDP1 CPT – DT40-hTDP1 cell growth loss with CPT | Potency, µM (top dose mostly 46.2 µM), usual class: inhibitors | chicken DT40 Tdp1-/-;hTDP1 cells + 20 nM CPT, ATP luminescence, 48 h | 12% of 420,000 active; also: nearly all actives have a fitted effect of over 55% in size
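Cell growth measured by CellTiter-Glo luminescence after a minimum 48 h, 37 C compound exposure with 20 nM CPT in Tdp1-knockout DT40 cells stably expressing hTDP1, seeded 400/well; qHTS titration format.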
IL-1B inflam inh – blocks inflammasome-driven IL-1 beta release; THP-1 LPS/ATP IL-1B secretion, AlphaLISA, 16 h; hits give low values; activity change, % at 57.5 µM; 4.7% of 360,000 active; AID 743279; in the data active = activity change below about -50%; inconclusive = mostly about -30% to -49%
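Secreted IL-1B measured by AlphaLISA bead assay after 16 h compound exposure of THP-1 cells; compounds (final up to 57.5 uM) added 1 h before LPS (250 ng/mL) and ATP (1.25 mM) stimulation; lower signal means less secretion.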
HT1080-NT tox – kills 2HG-producing HT-1080-NT fibrosarcoma cells. HT-1080-NT fibrosarcoma viability, CellTiter-Glo ATP luminescence, 48 h. Potency, µM (series often up to 46.1 µM), usual class: cytotoxic. 1.6% of 360,000 active. AID 686970;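 also: NT is the 2HG producing partner of a matched IDH1 knockdown line; nearly all actives have a fitted effect of over 55% in size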
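HT-1080-NT; 750 cells/well; 5% FBS RPMI; 48 h compound, 37 degrees C; CellTiter-Glo luminescence; curve fitting and curve-class assignment.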
HT1080 IDH1KD tx – HT-1080 IDH1 knockdown cell toxicity (counter line) | 2% of 360,000 active | Potency, µM (series often up to 46.1 µM), actives largely listed as cytotoxic | AID 686971 | HT-1080 IDH1 knockdown viability, ATP luminescence, 48 h
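After a 2 h attachment period, IDH1KD HT-1080 cells took pin-transferred compound for 48 h at 37 °C; ATP-based luminescence after 10 min room-temperature reagent incubation reported viability.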
TDP1 cell noCPT – qHTS for Inhibitors of human tyrosyl-DNA phosphodiesterase 1 (TDP1): qHTS in cells in absence of CPT. DT40 Tdp1-/- hTDP1 cells, no CPT, ATP luminescence, 48 h. Potency, µM (top dose mostly 46.2 µM), most hits filed as inhibitors. 15% of 420,000 active; also: nearly all actives have a fitted effect of over 55% in size
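No-CPT arm: Tdp1-/-;hTDP1 DT40 cells (400/well) plus compounds, incubated ≥48 hr at 37 °C. Readout CellTiter-Glo luminescence.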
Each line names hits and unclear results; the compound was inactive in the other large screens. Only some compounds are listed: those with a hit (about 19% of all), similar ones and a draw of the others. Unless noted, calls follow the shape of the dose curve; as a rule, active = well fitted curve in the direction sought with a large enough effect; inconclusive = small, poorly fitted or top-dose-only effect, or another doubt; inactive = no such curve, though single readings can be large; an effect the other way counts as inactive or inconclusive.

Cc1ccc(S(=O)(=O)N(C)C)cc1NC(=S)NC12CC3CC(CC(C3)C1)C2	DT40 TDP1 CPT inconclusive, TDP1 cell noCPT inconclusive
Cc1ccc(-c2noc(C3CCCCC3)n2)cc1	none
CC1(C(=O)NS(=O)(=O)c2cccc(F)c2)CCN1C(=O)CC1CCCC1 (centres undefined)	HT1080-NT tox inconclusive
CCC(=O)N1CCc2cc(S(=O)(=O)CCC(=O)NCc3ccccc3Cl)ccc21	DT40 TDP1 CPT inconclusive (no result: IL-1B inflam inh, HT1080-NT tox, HT1080 IDH1KD tx)
COC(=O)CSCc1nc(-c2ccc(C(=O)OC)cc2)oc1C	none (no result: IL-1B inflam inh, HT1080-NT tox, HT1080 IDH1KD tx)
CCN(C(=O)c1cc2c(=O)n3cccc(C)c3nc2n1CCCOC)C1CCCCC1	DT40 TDP1 CPT 21µM, TDP1 cell noCPT 16µM
CN(Cc1ccccc1)C(=O)c1cccc(NC(=O)Cc2ccc(NC(=O)C3CCN(S(=O)(=O)c4cccc([N+](=O)[O-])c4)CC3)cc2)c1	none
CCn1cc2nc(SCC(=O)Nc3ccc(OC)c(Cl)c3)n(Cc3ccc(OC)cc3)c(=O)c2n1	none (no result: IL-1B inflam inh, HT1080-NT tox, HT1080 IDH1KD tx)
CCCCCN(C(=O)CCC(=O)OCC(=O)c1ccc(C(C)CC)cc1)c1c(N)n(CCCC)c(=O)[nH]c1=O (centres undefined)	DT40 TDP1 CPT inconclusive, IL-1B inflam inh -67.8, HT1080-NT tox inconclusive, TDP1 cell noCPT inconclusive
N#CC1=C(N)C2=CCCC[C@H]2[C@H](c2cccc(F)c2)C1(C#N)C#N	DT40 TDP1 CPT inconclusive, IL-1B inflam inh -94, HT1080-NT tox inconclusive, HT1080 IDH1KD tx 16µM, TDP1 cell noCPT inconclusive
CN(Cc1ccccc1)S(=O)(=O)c1ccc(NC(=O)c2cc(=O)c3ccccc3o2)cc1	DT40 TDP1 CPT 13µM, TDP1 cell noCPT 16µM (no result: IL-1B inflam inh, HT1080-NT tox, HT1080 IDH1KD tx)
CN(C(=O)c1ccc(NC(=O)Cc2ccc(NC(=O)C3CCN(C(=O)C4CCCC4)CC3)cc2)cc1)C1CC1	DT40 TDP1 CPT inconclusive, IL-1B inflam inh -71, TDP1 cell noCPT inconclusive
Cc1cccn2c(=O)c(C(=O)NCCc3ccccc3)cnc12	TDP1 cell noCPT inconclusive (no result: IL-1B inflam inh, HT1080-NT tox, HT1080 IDH1KD tx)
NC(=O)CC(NSc1ccccc1[N+](=O)[O-])C(=O)O (centres undefined)	DT40 TDP1 CPT 16µM, TDP1 cell noCPT 18µM
CN1CCN(S(=O)(=O)c2ccc(Sc3nnnn3-c3ccccc3)c([N+](=O)[O-])c2)CC1	DT40 TDP1 CPT 2.9µM, IL-1B inflam inh -74, TDP1 cell noCPT 3.3µM
O=C1C(CSCc2ccccc2)NC(=S)N1c1ccccc1 (centres undefined)	DT40 TDP1 CPT 2.9µM, TDP1 cell noCPT 4.6µM
CCCCc1c(C)c(C#N)c2nc3ccccc3n2c1NCCN(C)C	DT40 TDP1 CPT inconclusive, TDP1 cell noCPT inconclusive
COc1ccc(NC(=O)CSc2ncc(-c3ccc(F)cc3)n2Cc2ccco2)cc1	DT40 TDP1 CPT 13µM, IL-1B inflam inh -62, HT1080-NT tox inconclusive, HT1080 IDH1KD tx inconclusive, TDP1 cell noCPT 16µM
Cc1cc(-n2c(C)cc(C(=O)CSc3ccc4c(c3)OCCO4)c2C)no1	DT40 TDP1 CPT inconclusive, TDP1 cell noCPT 25.9µM
CCCCN(CCCC)CCCNC(=O)c1ccc2nc(N3CCCCC3)sc2c1	DT40 TDP1 CPT inconclusive, TDP1 cell noCPT 23.1µM (no result: IL-1B inflam inh, HT1080-NT tox, HT1080 IDH1KD tx)
O=C(NCC(=O)N1CCN(C/C=C/c2ccccc2)CC1)c1ccc(OC(F)F)cc1	DT40 TDP1 CPT inconclusive, TDP1 cell noCPT 15µM
Cc1onc(-c2ccccc2)c1CNS(=O)(=O)c1ccccc1[N+](=O)[O-]	TDP1 cell noCPT inconclusive

Screens (PubChem BioAssay)
